In the library only some 9.2% were active in any assay of this set; here they are far more common.
NPC1 promoter act = NPC1 promoter activation; Huh7 NPC1 promoter luciferase reporter, 24 h; Potency, µM (titrated, usually from 9.22 µM), usual class: activators; 320,000 tested, 2.4% active; AID 485313; note: nearly all actives have a fitted effect of over 60% in size
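Quantitative HTS used a cell-based reporter: Huh7 cells stably bearing the NPC1 promoter upstream of luciferase were treated with compounds for 24 h, and promoter activation was read as luminescence.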
ELG1 genotoxic = genotoxicity induction in ELG1-luciferase HEK293T cells; 330,000 tested, 1.3% active; HEK293T ELG1-luciferase reporter, luminescence, 16 h; Potency, µM (highest dose often 46 µM), actives largely listed as activators; note: nearly all actives have a fitted effect of over 60% in size
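Step 1: seed 2,000 HEK293T ELG1-luciferase cells per well. Step 2: add compound or DMSO, incubate 16 hr at 37 °C. Step 3: ONE-Glo, 30 min at room temperature, read luminescence.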
SMN2 splice up = enhancers of SMN2 splice variant expression; AID 1458; HEK293 SMN2-luciferase splicing reporter, luminescence, 30-36 h; 210,000 tested, 2.8% active; Potency, µM (doses to about 46.1 µM), usual class: activators; note: nearly all actives have a fitted effect of over 55% in size
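HEK293 cells carry an SMN2 […]–luciferase reporter in which exon 7 inclusion puts luciferase in frame. Cells were plated 10-12 h before compound addition, then incubated 30-36 h at 37C. ONE-Glo luminescence was read; sodium butyrate at 4.5 mM final served as control.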
ELG1 DNA repair = blocks ELG1-dependent DNA repair in HEK293T cells | AID 504467 | HEK293T ELG1-luciferase reporter, luminescence, 16 h; DNA damage induced by 5-fluorouridine | 330,000 tested, 2.3% active | Potency, µM (top dose mostly 46.1 µM), most hits filed as inhibitors; note: nearly all actives have a fitted effect of over 55% in size
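Reporter activity after DNA damage by 5-fluorouridine is monitored. Compound-treated cells incubate 16 hr at 37 °C, then ONE-Glo is added for 30 min before luminescence reading.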
Rab9 promoter act = activates the Rab9 promoter; Huh7 Rab9 promoter-luciferase reporter, luminescence, 24 h; Potency, µM (doses to about 9.22 µM), hits mostly activators; 320,000 tested, 2.8% active; AID 485297; note: nearly all actives have a fitted effect of over 60% in size
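Luciferase signal after 10 min detection reagent at ambient indicates Rab9 promoter upregulation; stably transfected Huh7 cells were treated 24 h with compound in DMSO at 37 °C, 5% CO2.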
FLuc counter = inhibits or activates purified firefly luciferase, miR-21 counter-screen | purified FLuc, Km substrates, luminescence inhibition | Potency, µM (highest dose often 57.5 µM), actives largely listed as inhibitors | 360,000 tested, 6.9% active | AID 588342; note: nearly all actives have a fitted effect of over 55% in size
Target sequence (P08659 whole entry, looked up): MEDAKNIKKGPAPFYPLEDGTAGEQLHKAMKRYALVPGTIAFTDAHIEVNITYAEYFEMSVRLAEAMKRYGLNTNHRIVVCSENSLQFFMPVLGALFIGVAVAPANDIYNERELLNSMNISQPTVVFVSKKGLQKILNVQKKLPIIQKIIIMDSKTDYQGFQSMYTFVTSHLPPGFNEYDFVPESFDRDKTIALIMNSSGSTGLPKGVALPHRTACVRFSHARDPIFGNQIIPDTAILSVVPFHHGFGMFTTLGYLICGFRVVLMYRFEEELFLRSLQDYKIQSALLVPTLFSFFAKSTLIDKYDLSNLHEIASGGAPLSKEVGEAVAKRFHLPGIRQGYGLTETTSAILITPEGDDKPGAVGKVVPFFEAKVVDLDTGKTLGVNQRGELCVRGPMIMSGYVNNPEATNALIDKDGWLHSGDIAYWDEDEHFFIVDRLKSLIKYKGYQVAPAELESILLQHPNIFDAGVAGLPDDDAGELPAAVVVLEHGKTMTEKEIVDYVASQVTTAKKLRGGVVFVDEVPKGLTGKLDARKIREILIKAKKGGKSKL
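Purified P. pyralis luciferase, 10 nM final, with Km-level 10 uM D-luciferin and 10 uM ATP in 50 mM Tris acetate pH 7.5, 10 mM Mg acetate, 0.01% Tween-20, 0.05% BSA; 6-point qHTS titration about 60 µM downward; luminescence read.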
Numbers stand for hits; – = inactive; ? = inconclusive; · = not tested or not shown; [ ] = dose if it differs, or a comment. Calls come from the whole dose curve; as a rule, active = well fitted curve in the direction sought with a large enough effect; inconclusive = small, poorly fitted or top-dose-only effect, or another doubt; inactive = no such curve, though single readings can be large; an effect the other way counts as inactive or inconclusive.

SMILES	NPC1 promoter act	ELG1 genotoxic	SMN2 splice up	ELG1 DNA repair	Rab9 promoter act	FLuc counter
Cc1cc(OCC(=O)NCCc2cccc(F)c2)c2c(C)cc(=O)oc2c1	–	–	·	–	–	–
Cc1cc(NC(=O)C2CCCC2)nc2c1c(=O)oc1ccccc12	–	–	–	20.6µM	–	–
Cc1ncc(CO)c(/C=N/NC(=O)c2ccc(Br)cc2)c1O	–	–	–	?	–	?
COc1ccc(N(CC(=O)N2CCOCC2)S(C)(=O)=O)cc1Cl	–	–	·	–	–	–
Cc1ccc(C(=O)CSc2cc(C)[nH]c(=O)n2)cc1	3.2µM	?	·	?	4µM	13µM
CC(Oc1ccccc1)C(=O)Nc1nc2c(s1)C(=O)CC(C)(C)C2 (configuration not stated)	–	–	–	–	–	–
Cc1ccc(C(=O)CCC2CCCC2=O)cc1 (configuration not stated)	4µM	?	?	?	?	12µM
NC(=O)NC(=O)COC(=O)CCCCCNS(=O)(=O)c1ccc2c(c1)OCCO2	–	–	–	–	–	–
CCCC1(c2ccccc2)NC(=O)N(CC(=O)NCc2ccc(OC)cc2)C1=O (configuration not stated)	–	–	·	–	–	–
CC(C)(C)NC(=O)c1ccccc1-c1nc(-c2ccccc2Cl)no1	–	–	–	–	–	12µM
O=c1[nH][nH]cc1C=Nc1ccccc1O	–	–	?	–	–	–
CC#CCCCC(=O)Nc1ccccc1C(=O)O	?	?	?	?	?	19µM
CC(C)(C)OC(=O)CN1c2cccc3cccc(c23)S1(=O)=O	–	–	·	–	–	–
CN(C(=O)CN(c1ccccc1)S(=O)(=O)c1ccc(F)cc1)C1CCS(=O)(=O)C1 (configuration not stated)	–	–	·	?	–	–
CCCN(CC(=O)Nc1ccccc1C)C(=O)c1cccc(S(=O)(=O)N2CCN(c3ccccc3)CC2)c1	–	–	·	–	–	–
CCN(Cc1ccccc1)c1ccc(/C=C(\C#N)c2ccccn2)cc1	3.5µM	?	·	?	1.4µM	7.6µM
CC(C)(C)C(=O)c1cnc(Nc2ccccc2Cl)s1	·	·	12.6µM	·	·	2.39µM
Cc1cc(Cl)c(S(=O)(=O)N2CCN(c3ccc(F)cc3)CC2)cc1OCC(=O)NC1CCCCC1	–	–	–	8.2µM	–	–
COC(=O)C1=C(C)NC(=O)/C1=C\c1cc(C)n(-c2c(C)cccc2C)c1C	–	–	–	–	–	–
COc1ccc(/C=N/NC(=O)c2nn(-c3ccccc3)c(=O)c3c(N)scc23)cc1	–	–	–	?	–	9.5µM
CC(=O)Nc1ccccc1OCC(=O)c1cc(C)n(Cc2cccs2)c1C	–	10.3µM	–	?	–	?
O=C(Cc1ccccc1)O/N=C1\CCCc2ccccc21	–	–	–	–	–	15µM
O=C(NC1CCCC1)C(c1ccccn1)N(Cc1ccccc1F)C(=O)c1csnn1 (configuration not stated)	–	–	·	–	–	–
O=C(COC(=O)c1ccccc1[N+](=O)[O-])NC(=O)c1ccccc1	–	–	·	–	–	17µM
COc1ccc2nc(NC(=O)C3CCCN3S(=O)(=O)c3ccc(C)cc3)sc2c1 (configuration not stated)	–	–	–	23µM	–	–
SMILES	NPC1 promoter act	ELG1 genotoxic	SMN2 splice up	ELG1 DNA repair	Rab9 promoter act	FLuc counter
O=C(NCc1ccccc1Cl)c1cc2c(s1)CS(=O)(=O)C2	–	–	·	–	–	–
N/C(=N\OC(=O)c1ccccc1Br)c1cccc([N+](=O)[O-])c1	2.2µM	5.8µM	·	?	1.3µM	2.4µM
Cc1cc(C(=O)N2CCc3c([nH]c4ccccc34)C2c2cccc(Cl)c2)nn1C (configuration not stated)	–	–	·	?	–	–
O=C(COc1ccccc1F)Nc1nnc(S(=O)(=O)N2CCCCCC2)s1	·	·	·	·	·	–
N#C/C(=C/c1ccc(N2CCOCC2)o1)C(=O)Nc1ccccc1	2µM	?	14µM	?	2µM	2.7µM
Cc1cccc(NC(=O)c2cc(-c3ccc(C)s3)nc3ccccc23)n1	–	–	–	6.51µM	–	10.7µM
CN(CC(=O)NC(=O)NCc1ccccc1)Cc1cccc(Cl)c1Cl	–	–	–	–	–	–
COc1cc(NC(=O)c2cc(-c3ccc4c(c3)OCO4)on2)cc(OC)c1OC	–	–	–	–	–	–
COc1ccc(CCN(Cc2cc3ccc(C)cc3[nH]c2=O)C(C)=O)cc1OC	–	–	·	–	–	–
COc1cccc(/C=C/C(=O)c2cccc([N+](=O)[O-])c2)c1	–	?	–	?	–	8.5µM

Screening results from PubChem.
